This note sets out measurements from PubChem BioAssay (EPA / NIEHS).

The source made the active and inactive calls. Rule for the calls: active = hit-call score of the fitted dose curve at least 0.9, where 1 is the maximum; inactive = score below 0.9.

This experiment can be described thus: ATG_SREBP_CIS: Attagene CIS-FACTORIAL HepG2 Assay for human Sterol Regulatory Element Binding (SREBP) (AID 2282962). The following applies: HepG2 Attagene cis-factorial SREBP reporter, mRNA; actives raise or lower the signal. On the procedure:
ATG_CIS is a cell-based, multiplexed-readout assay that uses HepG2, a human liver cell line, with measurements taken at 24 hours after chemical dosing in a 24-well plate.ATG_SREBP_CIS is one of 52 assay component(s) measured or calculated from the ATG_CIS assay. It is designed to make measurements of mRNA induction, a form of inducible reporter, as detected with fluorescence intensity signals by Reverse transcription polymerase chain reaction (RT-PCR) and Capillary electrophoresis technology.Data from the assay component ATG_SREBP_CIS was analyzed into 1 assay endpoint. This assay endpoint, ATG_SREBP_CIS, was analyzed with bidirectional fitting relative to DMSO as the negative control and baseline of activity. Using a type of inducible reporter, measures of mRNA for gain or loss-of-signal activity can be used to understand the reporter gene at the transcription factor-level as they relate to the gene SREBF1. Furthermore, this assay endpoint can be referred to as a primary readout, because this assay has produced multiple assay endpoints where this one serves a reporter gene function. To generalize the intended target to other relatable targets, this assay endpoint is annotated to the dna binding intended target family, where the subfamily is basic helix-loop-helix leucine zipper.
Human liver HepG2 cells are transiently transfected with multiple reporter transcription units (MRTUs) in 6-well plates using FuGene 6 reagent (Roche; 3 ml FuGene/1 mg DNA). The MRTU constructs are regulated by a cis-regulating element (promoter). […] A major difference between the CIS and TRANS system is that in CIS activities of endogenous TFs are measured, whereas the TRANS assay evaluates changes in activities of exogenous, chimeric NR-Gal4 proteins. […] At the end of 24 hour incubation, total RNA was isolated using TriZol reagent (Invitrogen). The isolated RNA is then reverse-transcribed using oligo(dT) primer and Mo-MLV reverse transcriptase (Invitrogen) with DNAse I (Ambion) treatment for 30 min. The one-tenth of the produced cDNA was amplified by PCR using Taq DNA polymerase (Invitrogen) and two reporter sequence-specific primers. The PCR products were fluorescently labeled by primer extension with 6-arboxyfluorescein (6-FAM) 5'-labeled reporter sequence-specific primer (2 min at 95 C, 20 s at 68 C and 10 min at 72 C) and these products were digested with 5U of HpaI (New England Biolabs) for 2h at 37 C. The fragments were purified using Qiaquick PCR columns (Qiagen), analyzed on an ABI 3130xL genetic analyzer (Applied Biosystems) with peak positions identified by using a set of X-rhodamine (ROX)-labeled MapMarker1000 molecular weight standards (BioVentures). The raw capillary electrophoresis data was processed using Attagraph software (Attagene).
Consider `Cc1c(Cl)cccc1[N+](=O)[O-]`, for which the compound was called inactive. As to `Cc1cc(S(=O)(=O)O)ccc1N=Nc1c(O)ccc2ccccc12`, the call was inactive. On the same count and under the same terms, for `CCCCOC(=O)CCCCCCCC(=O)OCCCC` the value was “inactive”. The same measure, in the same setting: to `COc1cc([C@@H]2c3cc4c(cc3[C@@H](O[C@@H]3O[C@@H]5CO[C@@H](C)O[C@H]5[C@H](O)[C@H]3O)[C@H]3COC(=O)[C@H]23)OCO4)cc(OC)c1O` belongs “inactive”; to `CCOc1ccc(NC(=O)CC(C)=O)cc1`, “inactive”; to `CC1(C)C(=O)N(Cl)C(=O)N1Br`, “inactive”. With `CN(c1nccc(=O)[nH]1)C1CCN(c2nc3ccccc3n2Cc2ccc(F)cc2)CC1`, the compound was classed as inactive.

With `CS(C)=O`, the call was inactive. Same read-out and setting: to `CCCC(O)C(O)CO` (stereo not given) belongs “inactive”. For `CC(=O)NCCO`, the call was inactive. In the case of `C[C@H]1C[C@@H](O)CC(C)(C)C1`, the compound was called inactive. On to `O=C(Nc1ccc([N+](=O)[O-])cc1)Nc1ccc([N+](=O)[O-])cc1` (tested in a mixture with another compound), for which the outcome was inactive. In the case of `COC(=O)Nc1ccc(Cl)c(Cl)c1`, the compound was classed as inactive. For the compound `CC(C)(CO)[C@@H](O)C(=O)NCCC(=O)O`, the call was inactive. For `CCCCCCCCCCCCCCCC(=O)OC/C=C(C)/C=C/C=C(C)/C=C/C1=C(C)CCCC1(C)C`, the compound was called inactive.

Turning to `CN(C)CCOC(C)(c1ccccc1)c1ccccn1` (stereo not given), the call was inactive.

Turning to `COC(=O)c1ccc(C)cc1C1=NC(C)(C(C)C)C(=O)N1` (stereo not given) (tested in a mixture with another compound), the compound was called inactive.

With `CCC(C)c1cc([N+](=O)[O-])cc([N+](=O)[O-])c1OC(=O)OC(C)C` (stereo not given), the AC50 was 25.1 µM (active).

On to `O=C(Nc1ccc2c(O)c(N=Nc3ccc(N=Nc4ccc(S(=O)(=O)O)cc4)cc3)c(S(=O)(=O)O)cc2c1)c1ccccc1`, for which the result was inactive. As for `C=CC(=O)OCCC#N`, the half-maximal activity concentration (AC50) is 76.4 µM (active).

For `CCCCCCCCCCCC(=O)OCC(O)CO` (stereo not given), the concentration at half-maximal activity (AC50) was 100 µM (active). As for `Nc1ccc2c(O)cc(S(=O)(=O)O)cc2c1`, the result was inactive. As to `O=C1CCCC=CCCCCCCCCCC1`, the result was inactive. On the same count and under the same terms, to `CCC(C)=O` belongs “inactive”; to `CCOC(=O)c1ccc(N)cc1`, “inactive”; to `Cc1ccc(S(N)(=O)=O)cc1`, “inactive”. On the same count and under the same terms, for `OCCCCC(O)CO` (stereo not given) the value was “inactive”. Consider `CC(C)CCOC(=O)c1ccccc1`, for which the compound was classed as inactive. As to `C1CCOC1`, the outcome was inactive. Turning to `Nc1ccc(NCCO)c([N+](=O)[O-])c1`, the result was inactive.

On to `CCN(CCN)c1cccc(C)c1`, for which the compound was classed as inactive.

For `CCOc1ccccc1O`, the outcome was inactive. For the compound `OCCc1ccccc1`, the outcome was inactive. On to `O=C(O)CNc1ccccc1`, for which the result was inactive. Take `COc1cccc(OC)c1O`: the compound was called inactive. As to `C=CC(=C)CCCC(C)(C)OC(C)=O`, the call was inactive.

Turning to `Cc1ncc([N+](=O)[O-])n1CCO`, the result was inactive. Turning to `Oc1ccc2cc(SSc3ccc4cc(O)ccc4c3)ccc2c1`, the half-maximal activity concentration (AC50) is 8.33 µM (active). For `CC(C)(C)c1ccc(C(=O)O)cc1`, the outcome was inactive. For the compound `CC(C)(C)CC(C)(C)c1ccc(OCCOCC[N+](C)(C)Cc2ccccc2)cc1`, the AC50 is 8.35 µM (active).

Broadly, the AC50 is the concentration giving half of the maximal activity seen.
